# Experiments:
# Settings in all cases: concentration: 10 µM; 24 h
# HCC1569 [1] = assay: cell number relative to DMSO (% of DMSO); higher = more cells (less growth inhibition / toxicity)
# Summary of the method: (§1)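 Treatment: HCC1569 and TDF cells, 800 per well in 384-well plates with RPMI and 10% FBS, were given compounds at 10 µM for 24 h at 37 °C, in triplicate. Readout: after 3.7% formaldehyde fixation, cells were stained with a rabbit anti-H1.0 antibody, an AlexaFluor 647 secondary and DAPI. Reported values are H1.0 nuclear intensity or cell number as percent of the plate control, taken as the median of replicates, with positional smoothing for HCC1569.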
# TDF [2] = assay: as above
# Summary of the method: as §1
# TDF [3] = assay: H1.0 immunofluorescence intensity relative to DMSO (% of DMSO); higher = stronger H1.0 induction, active = 120 or more
# Summary of the method: as §1
# HCC1569 [4] = assay: H1.0 immunofluorescence intensity relative to DMSO (% of DMSO); higher = stronger H1.0 induction, active = 140 or more
# Summary of the method: as §1
# 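For H1.0 immunofluorescence intensity relative to DMSO in this document: TDF is a line of transformed human dermal fibroblasts of mesenchymal origin.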
# 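For cell number relative to DMSO in this document: TDF denotes transformed human dermal fibroblasts of mesenchymal origin.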
SMILES,cell number (HCC1569 [1]),cell number (TDF [2]),H1.0 immunofluorescence intensity (TDF [3]),H1.0 immunofluorescence intensity (HCC1569 [4])
CC(=O)OC12COC1CC(O)C1(C)C(=O)C(O)C3=C(C)C(OC(=O)C(O)C(NC(=O)OC(C)(C)C)c4ccccc4)CC(O)(C(OC(=O)c4ccccc4)C21)C3(C)C (configuration not stated) [Docetaxil],61.6,13,147 (active),144 (active)
COCC(=O)NCC=Cc1ccc2ncnc(Nc3ccc(Oc4ccc(C)nc4)c(C)c3)c2c1,76.8,94.9,98.3 (inactive),158 (active)
CCCCC1(C2CCCC2)Cc2cc(OCC(=O)O)c(Cl)c(Cl)c2C1=O (stereo not drawn) [R(+)-Butylindazone],98.8,107,86.7 (inactive),91.3 (inactive)
O.O.O=c1c(O)c(-c2ccc(O)c(O)c2)oc2cc(O)cc(O)c12 [Quercetin dihydrate],88.6,98.7,90.2 (inactive),134 (inactive)
O=c1ccn(C2OC(COP(=O)([O-])OP(=O)([O-])O)C(O)C2O)c(=O)[nH]1.[Na+].[Na+] (configuration not stated) [Uridine 5'-diphosphate sodium],105,106,95.6 (inactive),98.7 (inactive)
Cc1ccc(C(=O)COC(=O)c2cccc(NC(=O)c3ccc([N+](=O)[O-])cc3[N+](=O)[O-])c2)cc1,76.5,67.7,110 (inactive),152 (active)
CC(=O)NNC(=O)N1Cc2ccccc2Oc2ccc(Cl)cc21,101,114,91 (inactive),103 (inactive)
O=C(OC1CC2CC3CC(C1)N2CC3=O)c1c[nH]c2ccccc12 (configuration not stated) [Dolasetron],99.1,84.3,102 (inactive),105 (inactive)

# From the supplement of paper PMC7156485
